Source: PubChem BioAssay AID488837 (National Center for Advancing Translational Sciences (NCATS), 2010)
About 20 (0.006%) of roughly 330,000 compounds were called active. Entries that show only a call come without a potency. Roughly 1% stayed inconclusive and do not appear here. Calls follow the shape of the dose curve; as a rule, active = well fitted inhibition curve with a large enough effect; inconclusive = small, poorly fitted or top-dose-only effect, or effect the other way; inactive = flat fitted curve, though single readings scatter. For the sample, actives were picked, then their nearest neighbours and some compounds at random.

Target: Protein phosphatase EYA2 (Homo sapiens) (UniProt O00167)
Sequence (O00167 whole entry, looked up): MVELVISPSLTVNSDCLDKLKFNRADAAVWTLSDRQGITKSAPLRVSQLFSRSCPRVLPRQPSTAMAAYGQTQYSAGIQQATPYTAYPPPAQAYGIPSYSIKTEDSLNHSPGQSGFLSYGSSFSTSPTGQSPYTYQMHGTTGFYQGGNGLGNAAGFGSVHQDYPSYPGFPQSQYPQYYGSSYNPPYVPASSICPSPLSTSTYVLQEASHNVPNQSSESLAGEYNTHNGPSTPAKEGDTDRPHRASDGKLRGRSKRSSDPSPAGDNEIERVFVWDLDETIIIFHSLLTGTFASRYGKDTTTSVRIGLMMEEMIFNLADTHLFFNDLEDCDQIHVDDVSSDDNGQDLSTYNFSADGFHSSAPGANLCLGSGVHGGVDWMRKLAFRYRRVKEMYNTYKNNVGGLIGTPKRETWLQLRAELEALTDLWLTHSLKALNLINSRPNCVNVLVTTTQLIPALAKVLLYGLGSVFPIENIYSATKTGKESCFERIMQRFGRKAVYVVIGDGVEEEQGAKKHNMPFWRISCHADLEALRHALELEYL
Assay: qHTS Assay for Inhibitors of the Phosphatase Activity of Eya2
Conditions: recombinant Eya2, OMFP fluorescence dephosphorylation (OMFP is methylfluorescein phosphate); series mostly up to 76.9 µM
Excerpt: The Eya family of proteins are essential co-activators of the Six1 transcription factor. Six1 is a developmental gene that is abnormally re-expressed in a large percentage of breast cancers. This over-expression plays a causal role in the initiation and metastatic development of breast cancers. The Eya family of proteins was also found to contain a unique HAD phosphatase domain with protein tyrosine phosphatase activity which can potentially play a role in Six1-mediated breast tumorigenesis. […] We have developed and optimized a 1536 well fluorescence-based HTS assay targeting the phosphatase activity of Eya2. Inhibitors found against Eya2 could serve as potential therapeutic tools to inhibit Six1-mediated breast tumorigenesis and to increase the efficiency of radiation and certain chemo therapy. These inhibitors could also be used as chemical probes to study the function of Eya2's phosphatase activity and its role in Six1-mediated breast tumorigenesis.
The Eya2 enzyme was kindly provided by the laboratory of Dr. Rui Zhao. The 3-O-methyl-fluorescein phosphate (OMFP) substrate and all buffer reagents were purchased from Sigma Aldrich. qHTS Assay Setup: 1. Buffer- 50 mM HEPES pH 7.5, 50 mM NaCl, 5 uM MgCl2, 0.05% BSA, 1 mM DTT. 2. OMFP Stock- 10 mM solution prepared in 100% DMSO and stored in single use aliquots at -20C. Assay Procedure- 1. Dispense 1.5 ul per well of Eya2 at 0.2 uM in black medium binding 1536 well Greiner plate 2. Transfer 23 nl of compound and control compound (EGTA) to plate 3. Incubate at ambient for 10 minutes 4. Dispense 1.5 ul per well of OMFP at 50 uM 5. Incubate at ambient for 10 minutes 6. Read on ViewLux using Excitation = 485 nm, Emission = 525 nm
Potency is read from the fitted curve at half-maximal effect.

Row | Compound | activity, negative = inhibition | Potency
1 | CSc1cccc(NC(=O)CN2C(=O)COc3ccc(S(=O)(=O)N4CCOCC4)cc32)c1 | inactive | 
2 | COCc1cc(=O)[nH]c(SC)n1 | inactive | 
3 | CCCCn1c(N)c(N(CC(C)C)C(=O)c2ccc(Br)o2)c(=O)[nH]c1=O | inactive | 
4 | C#CCOCCOCCOCCNc1nc(N2CCN(C(=O)CCCCCCCCCCNC(=O)Cn3cc(CCCCCN)nn3)CC2)nc(N2CCN(C(=O)CCCCCCCCCCNC(=O)[C@H](CO)n3cc(CCCSC)nn3)CC2)n1 | inactive | 
5 | Cc1cc(C)c(C)c(S(=O)(=O)N[C@@H](C)C(=O)OC(C)C(=O)NC(N)=O)c1C (stereo not given in full) | inactive | 
6 | O=C(CNC(=O)OCc1ccccc1)Oc1cc2oc(=O)cc(-c3ccccc3)c2cc1Cl | inactive | 
7 | O=C(NCc1cc(C(F)(F)F)cc(C(F)(F)F)c1)C1CC(c2cccc(F)c2)=NO1 (stereo not given) | inactive | 
8 | COC(=O)C1CCCCN1C(=O)c1ccc(OC2CCN(C(C)=O)CC2)c(OC)c1 (stereo not given) | inactive | 
9 | O=C(NCCCCO)C(F)(F)C(F)(F)C(F)(F)C(=O)NCCCCO | inactive | 
10 | N/C(=N\OS(=O)(=O)c1cccc([N+](=O)[O-])c1)c1ccncc1 | inactive | 
11 | C=CCOc1ccc(C(=O)Nc2ccccc2C(=O)N2CCCC2)cc1 | inactive | 
12 | CCCCCCCNc1nc(Cl)nc(NCCO)n1 | inactive | 
13 | O=C(CSc1ccccc1F)NC1CCS(=O)(=O)C1 (stereo not given) | inactive | 
14 | COc1ccc(C(C#N)Nc2ccc(C)cc2)cc1 (stereo not given) | inactive | 
15 | CCc1cccc(C)c1N1C(=O)CN(Cc2ccccc2)C1=S | inactive | 
16 | Cc1nnnn1/C(=C\c1ccccc1)C(=O)OCC(=O)N1CC2(C)CC1CC(C)(C)C2 (stereo not given) | inactive | 
17 | O=S(=O)(Nc1ccccc1Cl)c1cccc2nsnc12 | inactive | 
18 | COc1ccc(OC)c2c1sc(=NC(=O)CN1C(=O)CCC1=O)n2C | inactive | 
19 | CN(C)/C(CN1CCCCC1)=C1\N=C(c2ccccc2)OC1=O | inactive | 
20 | Cc1cccc(Nc2nnc(SCC(=O)c3c(N)n(C4CC4)c(=O)[nH]c3=O)s2)c1C | inactive | 
21 | O=C(Cc1ccccc1Cl)N1CCN(c2ccccn2)CC1 | inactive | 
22 | Cc1ccccc1-n1nnnc1SCCCC(=O)c1ccc(F)cc1 | inactive | 
23 | COc1ccc(-n2nc3c(c2NC(=O)c2ccc(N4C(=O)CCC4=O)cc2)CSC3)cc1 | inactive | 
24 | CCOc1ccc(CCNC(=O)CN2C(=O)NC3(CCc4ccccc43)C2=O)cc1OCC (stereo not given) | inactive | 
25 | CSc1ccccc1N1CCN(CCCCCC(=O)NC2CCCc3ccccc32)CC1 (stereo not given) | inactive | 

Row | Compound | activity, negative = inhibition | Potency
26 | CC(C)(O)C#Cc1ncc(C(F)(F)F)cc1Cl | inactive | 
27 | N#CCC(=O)NC(=O)NCC1CC1 | inactive | 
28 | COc1cc(NC(=O)c2ccccc2NS(=O)(=O)c2ccc(Cl)s2)cc(OC)c1 | inactive | 
29 | CCc1noc(C)c1C(=O)N1CCCSC1=Nc1ccccc1OC | inactive | 
30 | N#CCSc1nc(-c2ccccc2)nc2ccc(F)cc12 | inactive | 
31 | Clc1cccc(Cl)c1Cn1nnc(-c2cccs2)n1 | inactive | 
32 | CCC(CC)C(=O)Nc1ccc(S(=O)(=O)Nc2nccs2)cc1 | inactive | 
33 | CN(C)C(=O)CCc1ccc2c3c([nH]c2c1)[C@]1(C)[C@@H](C(=O)N2CCOCC2)C[C@H](CC(=O)NCCc2ccccn2)C(=O)N1CC3 | inactive | 
34 | CCN(CC)c1ccc(S(=O)(=O)N2CCOCC2)cc1NC(=O)CSc1cccc[n+]1[O-] | inactive | 
35 | Cc1ccc(S(=O)(=O)N2CCC(Oc3ccc(-n4cnnn4)cc3)CC2)cc1 | inactive | 
36 | CN(C)S(=O)(=O)c1ccc(N2CCCC2)c(C(=O)NCc2ccccc2)c1 | inactive | 
37 | Cc1cc(C(F)F)nn1CC(=O)NC1CCCCCC1 | inactive | 
38 | Cc1c(C#N)c2ncn(CC#N)c(=O)c2n1-c1ccccc1 | inactive | 
39 | COc1ccc(-c2cc(C(F)(F)F)nc(S(C)(=O)=O)n2)cc1OC | inactive | 
40 | Cc1cc(=O)[nH]c(N/N=C/c2c(C)nn(-c3ccccc3Cl)c2Cl)n1 | inactive | 
41 | C=CCC1(CC=C)CCCN1C(=O)c1cc(COc2ccc(-n3cncn3)cc2)on1 | inactive | 
42 | Cn1c2ccc(F)cc2c2nnc(NN)nc21 | inactive | 
43 | CCC1Sc2ccc(S(=O)(=O)CCC(=O)NCc3cccs3)cc2NC1=O (stereo not given) | inactive | 
44 | O=C(OC1CCOC1=O)c1ccc(-c2nc3ccccc3s2)s1 (stereo not given) | inactive | 
45 | Cn1c(-c2ccc(F)cc2)cc2onc(-c3ccccc3Cl)c2c1=O | inactive | 
46 | COc1ccc(CCc2nnc(CCC(=O)NCc3cnn(-c4ccccc4C)c3)o2)cc1 | inactive | 
47 | CSCCC(NS(=O)(=O)c1ccc2c(c1)oc(=O)n2C)C(=O)NCc1ccccc1 (stereo not given) | inactive | 
48 | Cc1cccc(C)c1NC(=O)C1CCCN1C(=O)OC(C)(C)C (stereo not given) | inactive | 
49 | CC(O)c1cccc(NC(=O)Cc2cccc3ccccc23)c1 (stereo not given) | inactive | 
50 | CC1=CC2=NC(=O)CC(C)(C(=O)N(CC(=O)NC(C)(C)C)Cc3ccccc3)N2C=C1 (stereo not given) | inactive | 

Row | Compound | activity, negative = inhibition | Potency
51 | N#Cc1cccc(OC(=O)c2ccc3c(=O)n4c(nc3c2)CCC4)c1 | inactive | 
52 | COC(=O)[C@]1(Cc2ccccc2)N[C@H](CN(C)S(=O)(=O)c2ccc(OC(F)(F)F)cc2)[C@@H]2C(=O)N(Cc3ccccc3)C(=O)[C@@H]21 | inactive | 
53 | C=CCC[C@@H](Cc1ccc(F)cc1)C(=O)OC[C@H](Cc1c[nH]c2ccccc12)NC(=O)[C@@H](CC=C)CC(=O)N(CCO)Cc1ccccc1 | inactive | 
54 | Cc1ccc(OCc2nnc(NC(=O)OCC(C)C)s2)cc1 | inactive | 
55 | CC1CC2C3CCC4=CC(=O)C=C[C@]4(C)[C@@]3(F)[C@@H](O)C[C@]2(C)[C@@]1(O)C(=O)CO (stereo not given in full) | inactive | 
56 | COc1cc(C)c(S(=O)(=O)N2CCOCC2)c(C)c1C | inactive | 
57 | O=S(=O)(Nc1ccc2nc(-c3ccco3)[nH]c2c1)c1ccccc1 | inactive | 
58 | OCc1n[nH]c(CO)n1 | inactive | 
59 | CCC(=O)Nc1cc(C(F)(F)F)ccc1N1CCCC1 | inactive | 
60 | CCOc1ccc(CCNC(=O)COC(=O)c2ccc(F)c(S(=O)(=O)N3CCOCC3)c2)cc1OCC | inactive | 
61 | COc1ccc(-c2nc3ccccc3n2CCC(C)C)cc1OC | inactive | 
62 | Cc1ccc(C2(C(F)(F)F)N=C3Sc4cc(C)cc(C)c4N3C(=O)N2)cc1 (stereo not given) | inactive | 
63 | CCN(CC)P(=O)(C(NC(=O)OC)C(F)(F)C(F)(F)C(F)(F)C(F)F)N(CC)CC (stereo not given) | -3.75% [at 15.4 µM] (inactive) | 
64 | CC(=O)/C(C)=N/O | inactive | 
65 | CCOc1cc(-c2noc(CCCC(=O)NC3CCCCC3)n2)ccc1OC | inactive | 
66 | CSc1ccc(Cl)c(C(=O)OCC(=O)N2CCNC2=O)c1 | inactive | 
67 | O=S(=O)(/C=C/c1ccccc1)NCCc1ccccn1 | inactive | 
68 | C#CCOCCOCCOCCNc1nc(N2CCN(C(=O)CCCCCCCCCCNC(=O)[C@H]([C@@H](C)CC)n3cc(CCCCN=C(N)N)nn3)CC2)nc(N2CCN(C(=O)CCCCCCCCCCNC(=O)[C@H](CO)n3cc(CCCSC)nn3)CC2)n1 |  | 31.6 µM (active)
69 | CCOC(=O)C1CN(S(=O)(=O)c2ccc(F)cc2)C1 | inactive | 
70 | CC(C)NC(=O)NCCCCCCS(C)=O (stereo not given) | inactive | 
71 | COC(=O)c1ccc(CSc2ccc3nnc(-c4ccccc4)n3n2)o1 | inactive | 
72 | CN(C)CCOc1cccc(Br)c1 | inactive | 
73 | CC(CC(=O)Nc1ccc(F)cc1F)S(=O)(=O)c1ccc2c(c1)NC(=O)CO2 (stereo not given) | inactive | 
74 | CCN1CCN(c2nc(Nc3cc(OC)ccc3OC)nc(Nc3cc(OC)ccc3OC)n2)CC1 | inactive | 
75 | Cc1ccc(-n2cc(CN(C)Cc3nccn3C)c(-c3cccc(C)c3)n2)cc1 | inactive | 

Row | Compound | activity, negative = inhibition | Potency
76 | CCCN1Cc2cccc(C(=O)Nc3ccc(S(=O)(=O)N4CCCCCC4)cc3)c2C1=O | inactive | 
77 | O=S1(=O)CCC(NC(=S)SCc2ccccc2Br)C1 (stereo not given) | inactive | 
78 | Cc1snc(SCc2c(F)cccc2Cl)c1C#N | inactive | 
79 | CC(C)(C)c1cc2cccnc2n1Cc1ccccc1 | inactive | 
80 | O=C(COc1ccc([N+](=O)[O-])cc1)Nc1cccc(C(=O)Nc2ccccc2C(=O)O)c1 | inactive | 
81 | Cc1ccc(CCn2c3c(c4ccccc42)CN(C)CC3)cn1 | inactive | 
82 | Cc1ccc(CC2C(=O)N(c3ccc(F)cc3)C(=O)C2C)cc1 (stereo not given) | inactive | 
83 | Nc1ncnc2c1c(I)cn2[C@@H]1C[C@H](N)[C@@H](O)[C@H]1O | inactive | 
84 | N#C/C(=C\N1CCOCC1)S(=O)(=O)c1ccc(Cl)cc1 | inactive | 
85 | CN(C(=O)CSc1nnc(-c2n[nH]c3ccccc23)o1)c1ccccc1 | inactive | 
86 | Cc1ccc(NC(=O)CCNC(=O)c2ccc([N+](=O)[O-])cc2)cc1S(=O)(=O)N1CCOCC1 | inactive | 
87 | c1cc(-n2cnnn2)ccc1NC1=NCCC1 | inactive | 
88 | COc1ccc(C(=O)OCc2cc(=O)n3ccsc3n2)cc1F | inactive | 
89 | COn1c(=O)c(=O)n(OC)c2ccccc21 | inactive | 
90 | Cc1noc(NS(=O)(=O)c2ccc(NC(=O)c3oc4ccc(F)cc4c3C)cc2)c1C | inactive | 
91 | O=S(=O)(c1ccc(Cl)cc1)c1nc(-c2ccccc2F)oc1NCCN1CCOCC1 | inactive | 
92 | CCn1ccnc1CN(C)C(=O)c1ccc2nc(Cc3ccc(OC)cc3)oc2c1 | inactive | 
93 | Cc1cccc(C)c1NC(=S)N1CCCCCC1 | inactive | 
94 | N=c1ccn(CC(=O)NC(N)=O)c2ccccc12 | inactive | 
95 | CN1CCN(C(=O)c2ccccc2NC(=O)COc2ccccc2Cl)CC1 | inactive | 
96 | COc1ccc(OCCCC(=O)Nc2cccc(S(=O)(=O)N3CCCCCC3)c2)cc1 | inactive | 
97 | CCOc1cc(/C=C2/N=C(c3ccc(C(C)(C)C)cc3)OC2=O)cc(Cl)c1OS(C)(=O)=O | inactive | 
98 | CCOc1ccc(NC(=O)C(C)N2C(=O)c3ccccc3C2=O)cc1 (stereo not given) | inactive | 
99 | C#CCOCCOCCOCCNc1nc(N2CCN(C(=O)CCCCCCCCCCNC(=O)[C@H](CCCCN)n3cc(C)nn3)CC2)nc(N2CCN(C(=O)CCCCCCCCCCNC(=O)[C@H](CO)n3cc(CCCSC)nn3)CC2)n1 | inactive | 
100 | O=C(NC1CCCC1)C(c1ccco1)N(C(=O)c1ccco1)c1ccc(F)cc1 (stereo not given) | inactive | 
